What all share (assay): NCI-60 one-dose screen, 48 h (100 = growth as untreated, 0 = no growth, -100 = all killed)
Common to all, as to conditions: 10 µM unless noted

The subject of experiment [1] is NCI-H23 lung.
Experiment [2] relates to NCI-H226 lung.
For experiment [3], the system named is NCI-H322M lung.
The subject of experiment [4] is HOP-62 NSCLC.
The subject of experiment [5] is NCI-H460 lung.
The subject of experiment [6] is NCI-H522 lung.
Experiment [7] relates to A549/ATCC NSCLC.
For experiment [8], the system named is 786-0 renal.
Experiment [9] has as its system COLO 205 colon.
Experiment [10] has as its system DU-145 prostate.
Experiment [11] relates to K-562 leukemia.
Experiment [12] relates to MALME-3M melanoma.
In experiment [13] the test system is MDA-MB-231 breast.
Experiment [14] concerns RXF 393 renal.
Experiment [15] concerns SF-268 CNS.
Experiment [16] has as its system SF-295 CNS.
Experiment [17] has as its system SF-539 CNS.
Experiment [18] relates to UACC-257 melanoma.
Experiment [19] concerns M14 melanoma.

Compounds without any hit were thinned out: in the full panel of roughly 83,000, 20% have a hit.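 Method: cells in 96-well plates; compound added at one concentration; 48 h incubation; percent growth measured; values under 10 scored active.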 Unmarked numbers belong to inactive results. Calls of active or inactive are those of the source.

Take `O=[N+]([O-])c1ccc(SSc2ccc([N+](=O)[O-])cc2Cl)c(Cl)c1`: the growth in [1] was 89%; in [2] it was 87.5%; in experiment [3] it was 98.2%; in [4], 112%; in experiment [5], 92.2%; in [6], 85.1%. Further, the growth was 96.3% in experiment [7]; 102% in [8]; 127% in experiment [9]; 99.5% in [10]; 77.8% in experiment [11]; 90.8% in experiment [12]. The growth is 78.2% in experiment [13]; 120% in experiment [14]; 103% in experiment [15]; 97.2% in experiment [16]; 119% in experiment [17]; 118% in experiment [18]. Besides, the growth in experiment [19] was 103%.
In the case of `Cc1ccncc1NC=O`, the growth in [1] is 101%; in experiment [2], 101%; in experiment [3], 102%; in [4], 109%; in [5] it was 106%; in experiment [6], 99.1%. Besides, the growth is 102% in [7]; 103% in experiment [8]; 110% in experiment [9]; 113% in experiment [10]; 107% in experiment [11]; 105% in experiment [12]. The growth in [13] was 110%; in [14], 111%; in [15] it was 104%; in experiment [16], 104%; in [17], 102%; in experiment [18], 106%. The growth in [19] was 96.4%.
Consider `CS(=O)(=O)c1ccc(C(=O)N/N=C/c2cccc3ccccc23)cc1`, for which the growth in experiment [1] was 89.6%; in [2], 83.7%; in [3], 93.9%; in experiment [4], 74.9%; in experiment [5], 66.8%; in experiment [6], 4.48% (active). Also, the growth is 41.3% in [7]; 90.9% in experiment [8]; 85.7% in experiment [9]; 88.8% in experiment [10]; 27.8% in experiment [11]; 69.7% in experiment [12]. Also, the growth in experiment [13] is 97.1%; in experiment [14], 99.3%; in experiment [15], 85.7%; in experiment [16], 76%; in experiment [17] it was 89.3%; in [18], 41.1%. The growth in [19] was 66.8%.
Take `COc1cccc(/C=N\Nc2ccc([N+](=O)[O-])cn2)c1O`: the growth in experiment [1] is 38%; in experiment [2], 81.5%; in experiment [3], 32%; in experiment [4] it was 46.4%; in experiment [5] it was 18%; in [6], 12.7%. Besides, the growth in experiment [7] is 57%; in experiment [8], 64.5%; in experiment [9] it was 134%; in [10], 51.6%; in experiment [11], 44.1%; in experiment [12] it was 60.9%. Moreover, the growth in experiment [13] is 42.4%; in experiment [14], 72.8%; in [15], 37.1%; in [16], 3.86% (active); in [17], 50.6%; in experiment [18], 16.2%. In experiment [19], the growth was 38.8%.
With `S=C(Cc1ccccc1)N1CCN(c2ccccc2Cl)CC1`, the growth in experiment [1] was 100%; in experiment [2], 96.9%; in experiment [3] it was 96.3%; in experiment [4], 105%; in experiment [5] it was 107%; in experiment [6], 88.2%. Further, the growth in experiment [7] is 95.1%; in experiment [8], 96.7%; in [9], 109%; in experiment [10] it was 102%; in [11], 89.8%; in experiment [12], 95.2%. Also, the growth in experiment [13] was 100%; in experiment [14] it was 117%; in [15], 95.2%; in experiment [16], 90.7%; in experiment [17], 105%; in [18], 110%. Moreover, the growth in experiment [19] is 99.1%.
`CNC(=O)c1c(NC(=O)c2ccc(C(C)C)cc2)sc2c1CCC(=O)C2`: the growth was -1.47% (active) in experiment [1]; -24.5% (active) in experiment [2]; 17.6% in experiment [3]; 12% in experiment [4]; 7.34% (active) in experiment [5]; -26.3% (active) in [6]. In addition, the growth is 15.9% in [7]; 13% in [8]; -70.3% (active) in experiment [9]; 23.4% in experiment [10]; 1.86% (active) in experiment [11]; -45.3% (active) in experiment [12]. In addition, the growth is -55.9% (active) in [13]; -32.9% (active) in [14]; 15.3% in [15]; -29.4% (active) in [16]; -63.7% (active) in experiment [17]; 1.16% (active) in experiment [18]. The growth in experiment [19] was -39.4% (active).
As to `O=C1Nc2ccc(Cl)cc2/C1=C\c1c(-c2ccc(F)cc2)nc2ccccn12`, the growth in [1] is -20.1% (active); in experiment [2], -30.8% (active); in experiment [3], 43.6%; in experiment [4], -10.3% (active); in experiment [5], 6.88% (active); in experiment [6], 11.4%. The growth was 23.7% in experiment [7]; 24.6% in [8]; 45.7% in [9]; -19% (active) in experiment [10]; -39.5% (active) in [11]; 16.6% in experiment [12]. The growth in [13] is 45.9%; in experiment [14], -13.4% (active); in experiment [15], 5.15% (active); in [16] it was -41% (active); in experiment [17], -31.2% (active); in [18], 75.6%. In addition, in [19], the growth was -9.52% (active).
As for `COc1cc(C2CC(c3ccccc3)=NN2C=O)ccc1Oc1nc2c(c(=O)n(C)c(=O)n2C)n1C` (configuration not stated), the growth in experiment [1] was 79%; in experiment [2], 79%; in experiment [3] it was 55.4%; in [4], 102%; in experiment [5] it was 91.3%; in experiment [6], 91.7%. The growth is 61.5% in experiment [7]; 98.1% in [8]; 105% in experiment [9]; 59% in [10]; 74.3% in experiment [11]; 77.9% in experiment [12]. The growth is 71.9% in [13]; 90.9% in experiment [14]; 56.3% in experiment [15]; 62.2% in [16]; 117% in [17]; -27.3% (active) in [18]. Also, the growth in experiment [19] was 69.9%.

The values above are taken from PubChem BioAssay (NCI).
